The list is not random: actives were taken first. Their share in the collection is about 8%.
KB-3-1 tox – KB-3-1 parental cell cytotoxicity; 400,000 tested, 1.4% active; Potency, µM (highest dose often 46.1 µM), actives largely listed as cytotoxic; KB-3-1 viability, CellTiter-Glo ATP luminescence, 72 h; further: on the % scale 0 is the no-effect control and ±100 the full control effect; nearly all actives have a fitted effect of over 60% in size
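Luminescent ATP read-out (CellTiter-Glo) measures survival of drug-naive KB-3-1 cells after 72 h compound exposure at 37 °C. Titration series was screened from lowest to highest concentration, with DMSO vehicle plates as background controls.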
KB-V1 MDR tox – KB-V1 MDR subline cytotoxicity; KB-V1 MDR cells viability, CellTiter-Glo, 72 h; Potency, µM (doses to about 46.1 µM), actives largely listed as cytotoxic; 400,000 tested, 3.4% active; AID 1347076; further: on the % scale 0 is the no-effect control and ±100 the full control effect; nearly all actives have a fitted effect of over 60% in size
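Following 72 h at 37 degrees C with compound, KB-V1 cell viability was read by CellTiter-Glo luminescence, medium being phenol-red-free DMEM plus 10% FBS; concentration-response parameters came from normalized, curve-fitted qHTS data.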
HT1080 IDH1KD tx – kills HT-1080 cells with IDH1 knockdown. HT-1080 IDH1 knockdown viability, ATP luminescence, 48 h. Potency, µM (highest dose often 46.1 µM), without a hit: at the highest dose activity, negative = toxicity, most hits filed as cytotoxic. 360,000 tested, 2% active;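 further: 0% = DMSO wells and -100% = cell-free medium wells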
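Assay cells: HT-1080 with IDH1 knockdown, 750 per well, RPMI/5% FBS. Exposure: 48 h at 37 °C following 2 h pre-incubation. Read: CellTiter-Glo luminescence; fitted concentration-response, curve class assigned.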
HT1080NT lethal – kills 2HG-producing HT-1080-NT fibrosarcoma cells | HT-1080-NT fibrosarcoma viability, CellTiter-Glo ATP luminescence, 48 h | Potency, µM (series often up to 46.1 µM), for inactives: top-dose activity, negative = less viability, actives largely listed as cytotoxic | 360,000 tested, 1.6% active;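 further: NT is the 2HG producing partner of a matched IDH1 knockdown line; 0% = DMSO-treated cells and -100% = media-only wells without cells; nearly all actives have a fitted effect of over 55% in size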
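750 cells/well, RPMI + 5% FBS; 2 h settle, compound pin-transfer, 48 h at 37 degrees C. CellTiter-Glo 10 min RT, luminescence. Normalized to DMSO and media-only wells.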
MCF10A rerep – induces DNA re-replication in MCF 10a normal breast cells; Potency, µM (series often up to 46.1 µM), for inactives: at the top dose activity, positive = re-replication, hits mostly activators; MCF 10A DNA re-replication, Hoechst nuclear intensity, 48 h; AID 624296; 350,000 tested, 2.9% active; further: % of control where 0% means no effect; nearly all actives have a fitted effect of over 50% in size
SW480 rerep – inducers of DNA re-replication in SW480 colon cancer cells; Potency, µM (series often up to 46.1 µM), without a hit: at the top dose re-replication activation, most hits filed as activators; AID 624297; SW480 DNA re-replication, Hoechst DNA content imaging, 48 h; 340,000 tested, 1.8% active; further: % of control where 0% means no effect; nearly all actives have a fitted effect of over 55% in size
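Hoechst fluorescence of nuclei (405 nm excitation, 500-530 nm emission) measured by plate-scanning imager after 48 hr compound exposure at 37 C; re-replication scored as increased number of nuclei with elevated intensity.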
Numbers without * were called inactive; i = inactive; ? = inconclusive; / = no result given; ! = not confirmed by another sample; [ ] = another dose, or the depositor's remark. The call rests on the fitted dose curve; in most records, active means well fitted curve in the direction sought with a large enough effect; inconclusive means small, poorly fitted or top-dose-only effect, or another doubt; inactive means no such curve, though single readings can be large; an effect the other way counts as inactive or inconclusive. Potency means the concentration at half of the fitted maximal effect.

SMILES | KB-3-1 tox | KB-V1 MDR tox | HT1080 IDH1KD tx | HT1080NT lethal | MCF10A rerep | SW480 rerep
COc1ccc(-n2c(CC3C(=O)N(C)c4ccc(C)cc43)nc3ccccc3c2=O)cc1 (stereo not given) | i | i | / | / | / | /
CCc1ccc2ncc(S(=O)(=O)c3ccc(C)c(C)c3)c(N3CCCC3)c2c1 | 18µM* | ? | ? | ? | 23µM* | 15%
Cc1noc(NS(=O)(=O)c2ccc(NC(=O)CSc3nc4c(cc3C#N)CCCC4)cc2)c1C | i | ? | 3% | 2% | 23µM* | 2%
COc1ccc(CNC(=O)c2sc(=O)n(Cc3ccc(-c4ccccc4)cc3)c2C)cc1OC | ? | 9.2µM* | ? | -11% | / | /
Cc1ccc(S(=O)(=O)Nc2c(C)nn(C)c2C)cc1 | i | i | -5% | 7% | -5% | -4%
NNc1nc2c(-c3ccc(F)cc3)nnn2c2ccccc12 | i | i | -27% | -25% | 23µM* | ?
CN(C)c1ccc(N=Nc2ccnc3ccccc23)cc1 | ? | i | / | / | / | /
CSC1=NSC2=NC(=O)/C(=C/c3coc4ccccc4c3=O)C(=N)N12 | i | ? | -16% | -8% | ? | -1%
Cc1ccc(SCc2nc(-c3ccncc3)no2)cc1 | i | i | -2% | -3% | 16µM* | ?
C(=C/c1ccnc2nc(SC/C=C/c3ccccc3)nn12)/c1ccccc1 | i | 16µM* | -1% | -17% | ? | ?
CCOC(=O)c1sc(/N=C/c2c(O)ccc3ccccc23)cc1C | i | i | -14% | 2% | 15µM* | -10%
O=S(=O)(c1ccc(NCCOc2ccccc2)nc1)N1CCCC1 | i | 21µM* | 8% | 12% | -6% | -6%
Cc1ccc(OCCn2cc(/C=C(\C#N)C(=O)NCC3CCCO3)c3ccccc32)cc1C (stereo not given) | i | ? | 9% | -6% | ? | ?
O=C(C[n+]1cccc2cc(Cl)ccc21)c1cccc([N+](=O)[O-])c1 | i | ? | / | / | / | /
Cc1ccc(/C=C/C(=O)c2c(C)cc(C)[nH]c2=O)cc1 | ? | ? | 10µM* | ? | ? | ?
N=C1/C(=C/c2cccs2)C(=O)N=C2SN=C(SCc3ccccc3)N12 | ? | 23µM* | -10% | -2% | ? | -5%
COc1ccc(-c2nnn(CC(=O)N(C3CCCCC3)C(C)C(=O)NC3CCCC3)n2)cc1OC (stereo not given) | i | 2.6µM* | 1% | 7% | 9% | -15%
Cc1cccc(C(=O)N2[C@@H](C(C)C)COc3cc(Br)ccc3S2(=O)=O)c1 | ? | ? | ? | ? | 8.2µM* | 2%
COc1ccc(NC(=O)C(NC(=O)C2CCC(C)CC2)C(C)C)cc1 (stereo not given) | i | i | / | / | / | /
CC(C)c1ccc(Nc2c(-c3ccc(N(C)C)cc3)nc3cnccn23)cc1 | i | i | / | / | / | /
Nc1[nH]c(=S)[nH]c(=O)c1N | i | i | / | / | / | /
COc1ccc(N(CC(=O)NCCc2ccc(C)cc2)S(=O)(=O)c2c(C)nn(C)c2C)cc1 | i | i | / | / | / | /
Fc1ccc(CSc2ncnc3c2ncn3C2CCCCO2)cc1 (stereo not given) | i | 21µM* | 24% | 20% | 11% | 0%
Cc1ccc2c(=O)c(C(=O)c3ccccc3)cn(CC(=O)NCc3ccccc3)c2n1 | i | i | / | / | / | /
Cc1ccc(N(C(=O)c2snc(C(N)=O)c2N)C(CC(C)C)C(=O)NC2CCCC2)cc1 (stereo not given) | i | i | 6% | ? | ? | ?
SMILES | KB-3-1 tox | KB-V1 MDR tox | HT1080 IDH1KD tx | HT1080NT lethal | MCF10A rerep | SW480 rerep
CC(=O)Nc1ccc(NC(=O)c2csc([C@H]3C[C@H](O)[C@@H](CO)O3)n2)cc1 | i | i | ? | 23% | / | /
CCN(CC)C1=NS(=O)(=O)c2cc([N+](=O)[O-])ccc21 | ? | ? | 8% | 30% | ? | 12µM*
COc1ccccc1NC(=O)N1CCN(c2ccnc3cc(Cl)ccc23)CC1 | i | i | -22% | -2% | -7% | -6%
CCOC(=O)c1c(C)[nH]c(C(=O)OCC(=O)Nc2cc(Cl)ccc2OC)c1C | i | 9.2µM* | ? | -19%[9.24 µM] | 9% | ?
O=[N+]([O-])c1ccccc1C=NNc1ccccc1 | i | i | ? | ? | 10% | 6%
COc1ccccc1NC(=O)CN(C)S(=O)(=O)c1cc(C)ccc1OC | i | 21µM* | -2% | 3% | 3% | -2%
COc1cc(OC)c(C(=O)Nc2cc(Cl)ccc2-n2cncn2)cc1OC | i | i | 3% | 2% | -16% | 5.2µM*
O=C(CSCc1cccc(F)c1)N1CCN(c2ccccc2)CC1 | i | 21µM* | -7% | 3% | -1% | 0%
Cc1ccc(Cl)cc1N1CCN(S(=O)(=O)c2cn(C)c(C)n2)CC1 | i | i | / | / | / | /
CC(C)OC(=O)n1c(=S)oc2ccccc21 | i | i | -1% | -4% | 4.6µM* | ?
CCn1nc(NC(=O)c2ccccn2)c2cc3cc(C)ccc3nc21 | i | i | -2% | -1% | 24% | ?
COc1cc(CN(C(=O)COc2ccc(Cl)cc2)c2ccccn2)cc(OC)c1OC | i | i | / | / | / | /
CCOC(=O)Nc1cc2c(c(N)n1)N=C(c1ccccc1)CN2 | 0.18µM* | 0.13µM* | ? | 0.46µM* | ? | ?
CCc1nnc(NC(=O)CSc2nc(-c3ccccc3)c(-c3ccccc3)o2)s1 | 5.2µM* | ? | 14% | 13% | ? | -11%
COc1ccc(-c2cc(=O)c3ccccc3o2)cc1 | i | i | -10% | -12% | 1% | -6%
Cc1ccc(S(=O)(=O)Oc2ccc(N3C(=O)C4C5CCC(C5)C4C3=O)cc2)cc1 (stereo not given) | i | i | -11% | -9% | ? | 14%
